Several values for one entry are separate records, joined by “and”; a condition that tells them apart may be missing. Equal entries are not always repeated. In all, about 5,500 compounds went through this assay and about 2,000 (36%) were called active. Not shown: some 18% with an inconclusive outcome. The list shows a part of the results. A number with no mark means an inactive call. No stated cut-off is given here; in the data, active means normalized growth mostly below about 0.91 (no sharp cut-off); inconclusive means no clear call, values can overlap the other calls; inactive means mostly above about 0.92.
Experiment: chemical genetic growth profiling, strain panel (AID 1159580);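 further: tested at 20 µM; growth read once vehicle control cultures reached saturation at 30 °C; 1 = growth at the plate median or of vehicle wells; lower values mean less growth of the strain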
Details: S. cerevisiae deletion strains, growth OD

C[C@@H]1CC[C@H]2[C@@H](C)C(O)O[C@@H]3O[C@@]4(C)CC[C@@H]1[C@]32OO4 (some centres not stated)
normalized growth (locus YAL013W, strain DEP1, active compounds read low): 0.528 (active) | normalized growth (locus YAL021C, strain ccr4, active compounds read low): 0.507 (active) | normalized growth (locus YAL026C, strain drs2, active compounds read low): 0.358 (active) | normalized growth (locus YAL030W, strain snc1, active compounds read low): 0.319 (active) | normalized growth (locus YBL061C, strain skt5, active compounds read low): 0.337 (active) | normalized growth (locus YBR009C, strain hhf1, active compounds read low): 0.215 (active) | normalized growth (locus YBR021W, strain FUR4, active compounds read low): 0.857 | normalized growth (locus YBR023C, strain chs3, active compounds read low): 0.331 (active) | normalized growth (locus YBR171W, strain sec66, active compounds read low): 0.608 (active) | normalized growth (locus YBR229C, strain ROT2, active compounds read low): 0.7 (active) | normalized growth (locus YBR231C, strain swc5, active compounds read low): 0.253 (active) | normalized growth (locus YBR279W, strain paf1, active compounds read low): 0.276 (active) | normalized growth (locus YCL011C, strain gbp2, active compounds read low): 0.231 (active) | normalized growth (locus YCL016C, strain dcc1, active compounds read low): 0.275 (active) | normalized growth (locus YCL029C, strain bik1, active compounds read low): 0.325 (active) | normalized growth (locus YCL061C, strain MRC1, active compounds read low): 0.312 (active) | normalized growth (locus YCL069W, strain vba3, active compounds read low): 0.315 (active) | normalized growth (locus YCR088W, strain abp1, active compounds read low): 0.321 (active) | normalized growth (locus YDL005C, strain med2, active compounds read low): 0.448 (active) | normalized growth (locus YDL035C, strain GPR1, active compounds read low): 0.295 (active) | normalized growth (locus YDL040C, strain nat1, active compounds read low): 0.408 (active) | normalized growth (locus YDL074C, strain BRE1, active compounds read low): 0.556 (active) | normalized growth (locus YDL101C, strain DUN1, active compounds read low): 0.325 (active) | normalized growth (locus YDL134C, strain PPH21, active compounds read low): 0.314 (active) | normalized growth (locus YDL185W, strain tfp1, active compounds read low): 0.139 (active) | normalized growth (locus YDL192W, strain arf1, active compounds read low): 0.547 (active) | normalized growth (locus YDR001C, strain nth1, active compounds read low): 0.377 (active) | normalized growth (locus YDR069C, strain doa4, active compounds read low): 0.386 (active) | normalized growth (locus YDR101C, strain arx1, active compounds read low): 0.459 (active) | normalized growth (locus YDR137W, strain rgp1, active compounds read low): 0.348 (active) | normalized growth (locus YDR150W, strain NUM1, active compounds read low): 0.262 (active) | normalized growth (locus YDR159W, strain sac3, active compounds read low): 0.471 (active) | normalized growth (locus YDR162C, strain NBP2, active compounds read low): 0.356 (active) | normalized growth (locus YDR195W, strain ref2): 0.54 (active) | normalized growth (locus YDR297W, strain sur2, active compounds read low): 0.384 (active) | normalized growth (locus YDR318W, strain mcm21, active compounds read low): 0.258 (active) | normalized growth (locus YDR334W, strain swr1, active compounds read low): 0.276 (active) | normalized growth (locus YDR335W, strain msn5, active compounds read low): 0.492 (active) | normalized growth (locus YDR388W, active compounds read low): 0.316 (active) | normalized growth (locus YDR392W, strain spt3, active compounds read low): 0.133 (active) | normalized growth (locus YDR502C, strain sam2, active compounds read low): 0.415 (active) | normalized growth (locus YEL003W, strain gim4, active compounds read low): 0.237 (active) | normalized growth (locus YEL037C, strain rad23, active compounds read low): 0.407 (active) | normalized growth (locus YEL061C, strain CIN8 (second series), active compounds read low): 0.295 (active) | normalized growth (locus YEL061C, strain CIN8, active compounds read low): 0.302 (active) | normalized growth (locus YER015W, strain faa2, active compounds read low): 0.179 (active) | normalized growth (locus YER016W, strain bim1, active compounds read low): 0.235 (active) | normalized growth (locus YER110C, active compounds read low): 0.275 (active) | normalized growth (locus YER111C, strain swi4, active compounds read low): 0.5 (active) | normalized growth (locus YER155C, strain BEM2 (second series), active compounds read low): 0.568 (active) | normalized growth (locus YER155C, strain BEM2, active compounds read low): 0.345 (active) | normalized growth (locus YER167W, strain BCK2, active compounds read low): 0.198 (active) | normalized growth (locus YFR010W, strain ubp6, active compounds read low): 0.391 (active) | normalized growth (locus YGL078C, strain dbp3, active compounds read low): 0.477 (active) | normalized growth (locus YGL086W, strain mad1, active compounds read low): 0.279 (active) | normalized growth (locus YGL167C, strain pmr1, active compounds read low): 0.781 (active) | normalized growth (locus YGL173C, strain kem1, active compounds read low): 0.729 (active) | normalized growth (locus YGL227W, strain vid30, active compounds read low): 0.254 (active) | normalized growth (locus YGL240W, strain doc1, active compounds read low): 0.23 (active) | normalized growth (locus YGL248W, strain PDE1, active compounds read low): 0.282 (active) | normalized growth (locus YGL253W, strain hxk2, active compounds read low): 0.251 (active) | normalized growth (locus YGR078C, strain PAC10, active compounds read low): 0.527 (active) | normalized growth (locus YGR135W, strain pre9, active compounds read low): 0.653 (active) | normalized growth (locus YGR229C, strain SMI1, active compounds read low): 0.286 (active) | normalized growth (locus YGR252W, strain gcn5, active compounds read low): 0.665 (active) | normalized growth (locus YHR013C, strain ard1, active compounds read low): 0.234 (active) | normalized growth (locus YHR027C, strain rpn1, active compounds read low): 0.221 (active) | normalized growth (locus YHR030C, strain SLT2, active compounds read low): 0.252 (active) and 0.332 (active) | normalized growth (locus YHR079C, strain IRE1 (second series), active compounds read low): 0.359 (active) | normalized growth (locus YHR079C, strain IRE1, active compounds read low): 0.3 (active) | normalized growth (locus YHR094C, strain hxt1, active compounds read low): 0.388 (active) | normalized growth (locus YHR129C, strain ARP1, active compounds read low): 0.331 (active) | normalized growth (locus YHR142W, strain chs7, active compounds read low): 0.284 (active) | normalized growth (locus YHR200W, strain rpn10, active compounds read low): 0.562 (active) | normalized growth (locus YIL066C, strain RNR3, active compounds read low): 0.229 (active) | normalized growth (locus YIL073C, strain SPO22, active compounds read low): 0.308 (active) | normalized growth (locus YIL125W, strain kgd1, active compounds read low): 0.411 (active) | normalized growth (locus YIR030C, strain dcg1, active compounds read low): 0.381 (active) | normalized growth (locus YJL092W, strain hpr5, active compounds read low): 0.346 (active) | normalized growth (locus YJL095W, strain BCK1 (second series), active compounds read low): 0.267 (active) | normalized growth (locus YJL095W, strain BCK1, active compounds read low): 0.298 (active) and 0.302 (active) | normalized growth (locus YJL115W, strain asf1, active compounds read low): 0.443 (active) | normalized growth (locus YJL129C, strain trk1, active compounds read low): 0.538 (active) | normalized growth (locus YJL134W, strain LCB3, active compounds read low): 0.589 (active) | normalized growth (locus YJL154C, strain vps35, active compounds read low): 0.42 (active) | normalized growth (locus YJL164C, strain tpk1, active compounds read low): 0.248 (active) | normalized growth (locus YJL166W, strain qcr8, active compounds read low): 0.167 (active) | normalized growth (locus YJL168C, strain set2, active compounds read low): 0.422 (active) | normalized growth (locus YJL187C, strain SWE1 (second series), active compounds read low): 0.392 (active) | normalized growth (locus YJL187C, strain SWE1, active compounds read low): 0.299 (active) | normalized growth (locus YJR043C, strain POL32, active compounds read low): 0.369 (active) | normalized growth (locus YJR066W, strain TOR1, active compounds read low): 0.319 (active)
